Screening data from PubChem BioAssay.
Only some compounds are listed: those with a hit (about 1.3% of all), similar ones and a draw of the others.
DUSP3 inh – VHR1 phosphatase inhibitors, primary screen, biochemical, absorbance, uHTS; inhibition, % at 13.3 µM; 0.52% of 290,000 active; recombinant VHR phosphatase, pNPP absorbance; Dual specificity protein phosphatase 3 (Homo sapiens), P51452; in the data active = inhibition above about 50%
Vc quorum ag – inducers of Vibrio cholerae quorum light production without autoinducers, primary screen, BH1578 luxS cqsA deficient, single point | V. cholerae BH1578 lux reporter, luminescence, 6 h | 0.16% of 350,000 active | AID 588436, 2011 | activation, % at 18.7 µM; in the data active = activation mostly above about 9.7%, no sharp cut-off
CCHFV vOTU inh – CCHFV vOTU protease inhibitors, primary screen, biochemical, Pep-AMC substrate, fluorescence; Crimean-Congo hemorrhagic fever virus L polyprotein viral ovarian tumor (vOTU) protease …; inhibition, % at 11.5 µM; 0.55% of 370,000 active; in the data active = inhibition above about 30%; also: 0% = vehicle wells with enzyme and 100% = no enzyme wells
TcdB GH inh – TcdB glycohydrolase inhibitors, primary screen, biochemical, single point, plate reader. TcdB glycohydrolase enzymatic assay. inhibition, % at 9.99 µM. Toxin B (Clostridioides difficile), P18177. 0.24% of 350,000 active; in the data active = inhibition above about 10%
3CLpro inhibitor – SARS-CoV 3CLpro protease inhibitors, primary screen, biochemical, quenched FRET | 0.14% of 290,000 active | AID 1706, 2009 | inhibition, % at 6 µM | Replicase polyprotein 1ab (Severe acute respiratory syndrome coronavirus), P0C6X7 | recombinant SARS-CoV 3CLpro, quenched FRET peptide cleavage; in the data active = inhibition above about 12%
PriA SSB inh – inhibitors of Klebsiella pneumoniae PriA binding to SSB C-terminal tail, primary screen, biochemical, AlphaScreen; 0.6% of 430,000 active; PriA–SSB C-terminal tail interaction (Klebsiella pneumoniae); AlphaScreen SSBct-PriA binding, biotinylated peptide; AID 1272365, 2023; inhibition, % at 33 µM; in the data active = inhibition mostly above about 37%, no sharp cut-off; inactive = mostly below about 20%;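 also: plate controls were negative control peptide for no effect and reference peptide for full effect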
The depositor's hits bear a star; i = inactive; / = not tested or not shown; + = active, no number.

SMILES | DUSP3 inh | Vc quorum ag | CCHFV vOTU inh | TcdB GH inh | 3CLpro inhibitor | PriA SSB inh
O=[N+]([O-])c1ccc(Nc2ccccc2O)c2nonc12 | 13 | i | 14 | -5 | 5 | 41*
O=C(CSc1nc(-c2cccs2)cc(C(F)(F)F)n1)Nc1ccc(Cl)cc1Cl | / | / | / | / | / | -12
COc1cc(NC(=O)NCC(c2ccc3c(c2)CCCN3C)N2CCCC2)cc(OC)c1 (stereo not drawn) | / | / | / | / | / | 40*
CN1CCN(c2cc(N3CCc4ccccc4C3)c(F)cc2[N+](=O)[O-])CC1 | 3 | 0 | 20 | / | -1 | 41*
CN(C)c1ccc(NC(=O)/C=C/c2c(Cl)cccc2Cl)cc1 | 36 | i | 10 | 13* | 0 | 31
COc1ccc(NC(=O)c2ccc(OCC3CCCO3)cc2)cc1Cl (stereo not drawn) | / | -3 | -4 | 1 | / | -3
CCOC(=O)Cc1csc(NC(=O)CC2CSc3nc(C)cc(=O)n32)n1 (stereo not drawn) | / | / | / | / | / | -17
Cc1ccc(-c2cc(C(=O)N3CCC(NC(=O)c4cccc(N(C)C)c4)CC3)[nH]n2)c(C)c1 | / | / | / | / | / | 48*
Fc1ccc(NC(=S)Nc2ccc3nccnc3c2)cc1 | 24 | 0 | 9 | 6 | -5 | 45*
O=c1[nH]c2cc3c(cc2cc1CN(CC1CCCO1)S(=O)(=O)c1ccc(Cl)cc1)OCCO3 (stereo not drawn) | -1 | -4 | -1 | 1 | -4 | 7
CCCn1c(SCC(=O)NC2CCCCC2)nnc1-c1ccco1 | 58* | 0 | 7 | 0 | -3 | -3
O=C(NCC[C@H](O)C1CC1)c1ccccc1Br | / | / | / | / | / | -8
COc1ccc(CCC(=O)NC[C@@H](c2cccs2)S(=O)(=O)c2ccc(OC)cc2)cc1 | / | / | / | / | / | -7
N#C/C(=C\c1ccc([N+](=O)[O-])o1)c1nc2ccccc2[nH]1 | 52* | / | -3 | 0 | 0 | -2
c1ccc(-c2cn(C[C@H]3CC[C@@H]([C@@H]4CC[C@H](Cn5cc(-c6ccccc6)nn5)O4)O3)nn2)cc1 | 37 | 0 | -1 | 0 | 5 | -4
CCN1CCCc2cc(CCNC(=O)C(=O)NCCc3ccccc3)ccc21 | / | / | / | / | / | 32
C=c1cc(C)n(CC(=O)Nc2ccc(C(=O)OCC)cc2)c(=O)c1=C1N=C(c2ccc(F)cc2)NO1 | / | / | / | / | / | -6
Cc1ccc(OCc2n[nH]c(=S)n2-c2ccc(Br)cc2)cc1 | 58* | i | 8 | 4 | -2 | 8
Cc1cccc(S(=O)(=O)Nc2ccc(-c3ccc4nnc(-c5ccccn5)n4n3)cc2)c1 | / | / | / | / | / | 79*
CCCCNC(=O)C[C@H]1C[C@@]2(C(=O)OC)C(=C[C@H](C(C)(C)C)O[C@@H]2C)N(CCC2=CCCCC2)C1=O | / | / | 28 | 2 | / | /
Cc1cccc(-c2ccc(C=Nc3c(C)n(C)n(-c4ccccc4)c3=O)o2)c1 | 21 | i | 20 | / | -5 | 50*
Cc1cccc(NC(=O)CCNS(=O)(=O)c2cccc3nonc23)c1C | 2 | -1 | -17 | 1 | -2 | 7
Cc1nn(C2CCS(=O)(=O)C2)c2nc(-c3ccccc3)cc(C(=O)Nc3ccc(C(N)=O)cc3)c12 (stereo not drawn) | / | / | / | / | / | 1
COC(=O)c1ccc(OC(=O)c2ccc(OC)cc2)c(OC)c1 | 6 | i | 15 | 11* | -1 | -13
COC(=O)N1CCC(CNS(=O)(=O)c2ccc(N3CCCCS3(=O)=O)cc2)CC1 | / | / | / | / | / | -10
SMILES | DUSP3 inh | Vc quorum ag | CCHFV vOTU inh | TcdB GH inh | 3CLpro inhibitor | PriA SSB inh
COc1ccc(N2CCN(S(=O)(=O)CCCNC(=O)c3ccc[nH]c3=O)CC2)cc1 | / | / | / | / | / | -16
O=[N+]([O-])c1cccnc1Sc1ccccc1 | / | / | / | / | / | 82*
COc1ccc(-n2nc(C(=O)NCC(=O)N3CCC4(CC3)OCCO4)c3ccccc3c2=O)c(OC)c1 | 56* | 0 | -4 | 0 | -2 | -6
O=C(O)c1cc(I)ccn1 | / | / | / | / | / | 67*
CC1CN(c2oc(Cc3cccc4ccccc34)nc2C#N)CC(C)O1 (stereo not drawn) | 23 | i | 1 | / | -2 | 52*
Cc1ccc(S(=O)(=O)n2ccc(-c3cccc(OCc4c(F)cccc4Cl)c3)n2)cc1 | 6 | -4 | -2 | / | 4 | -7
Cc1onc(-c2ccccc2Cl)c1C(=O)NCCN1Cc2ccccc2C1=O | -7 | -2 | 16 | / | -3 | 47*
O=[N+]([O-])c1ccc(/C=[N+](\[O-])CCO)o1 | 53* | 1 | 26 | 1 | -2 | /
COc1ccc(OC)c(-c2cc(C(=O)NCCc3nc(-c4ccco4)cn3C)n(C)n2)c1 | / | / | / | / | / | 35*
O=C(NNC(=O)c1cccc2ccccc12)c1cccc(F)c1 | / | -1 | 4 | 11* | / | 4
